Results on five compounds are retold here after PubChem BioAssay AID651956 (Broad Institute, 2012).

Each structure is given as a SMILES string. Results with a measured potency or affinity are listed apart. Inconclusive results are not listed. Active and inactive are the calls of the source.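 How the source made its calls: active means in every test run, a fitted half-maximal concentration for signal decrease at or below twice the highest tested concentration; inconclusive means runs disagree, flat 30 to 70% decrease, or poor fit; inactive means the rest.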

This test can be described thus: miR-122 activators in hepatoma reporter cells, dose response, cell-based, Huh7 psiCHECK-miR122, Renilla luciferase, cherry-picked (AID 651956).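 Further: Renilla luciferase from a miR-122 sensor reporter so lower signal means miR-122 activation.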 To be noted: 48 h; series mostly up to 35 µM.
Take `Cc1cc(C)cc(NC(=O)c2ccc(CSc3nnc(C)s3)cc2)c1`: the compound was called inactive.

`CN1C(=O)c2cc(NC(=O)Nc3ccccc3F)ccc2OC[C@@H]2O[C@@H](CC(=O)NCc3ccc(-c4ccccc4)cc3)CC[C@@H]21`: the compound was called inactive.

Turning to `CCNC(=O)C[C@H]1CC[C@H]2[C@@H](COc3ccc(NS(C)(=O)=O)cc3C(=O)N2C)O1`, the outcome was inactive.

Turning to `C[C@@H]1CN([C@@H](C)CO)C(=O)c2cc(NC(=O)Nc3ccc(C(F)(F)F)cc3)ccc2O[C@@H]1CN(C)CC1CCCCC1`, the compound was classed as inactive.

With `COc1nnc(-c2ccc(N3CCOCC3)c(NC(=O)c3ccccc3)c2)c2ccccc12`, the call was inactive.
